High-throughput results deposited in PubChem BioAssay by NMMLSC.
A selection: hits, their analogues and other compounds. The true share with any hit is near 1.2%.
RGS7-Gao: human RGS7-Galphao interaction regulation. P09471. Multiplexed bead flow cytometry, RGS7-Galphao binding; actives lie on both sides. binding response (% of control), % at 10 µM. hit rate 0.35% among 220,000. AID 1439; in the data active means binding response below about 49% or above about 150%; inconclusive means no clear call, values can overlap the other calls; inactive means in between;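 further: fluorescent Galphao held in activated GDP-AlF4 state binding bead-coupled RGS7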
Target sequence (P09471 whole entry, looked up): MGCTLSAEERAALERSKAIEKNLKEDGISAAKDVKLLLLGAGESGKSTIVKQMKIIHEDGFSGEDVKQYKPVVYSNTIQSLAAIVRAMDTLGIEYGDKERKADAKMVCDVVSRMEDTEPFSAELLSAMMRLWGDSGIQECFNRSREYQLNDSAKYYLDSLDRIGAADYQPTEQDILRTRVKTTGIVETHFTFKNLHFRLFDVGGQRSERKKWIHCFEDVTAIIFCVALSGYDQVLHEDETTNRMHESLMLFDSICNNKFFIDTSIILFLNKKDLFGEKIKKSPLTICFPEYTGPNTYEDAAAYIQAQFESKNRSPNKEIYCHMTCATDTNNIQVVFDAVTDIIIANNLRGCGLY
RGS16-Gao HTS: regulators of human RGS16-Galphao interaction | hit rate 0.38% among 220,000 | binding response (% of control), % at 10 µM | bead-based flow cytometry RGS16-Galphao binding, fluorescence; actives lie on both sides;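 further: Galphao activated by GDP with aluminum fluoride before binding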
RGS4-Gao reg: human RGS4-Galphao interaction regulation; P09471; Multiplexed bead flow cytometry, RGS4-Galphao binding; actives lie on both sides; binding response (% of control), % at 10 µM; hit rate 0.33% among 220,000; in the data active means binding response below about 49% or above about 150%; inactive means in between;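 further: fluorescent Galphao activated with aluminum fluoride binding bead-coupled RGS4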
GSH bead fluor: compound fluoresces at 488/530 nm on GSH beads; GSH beads flow cytometry, compound fluorescence 488/530 nm; active compounds read high; fluorescence (KMESF) at 10 µM; hit rate 0.25% among 190,000; in the data active means fluorescence above about 89;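 further: glutathione beads carrying GST-tagged Bcl family fusion proteins plus one bare bead set; values are compound well signal with DMSO vehicle wells as background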
RGS8-Gao reg: modulates binding of RGS8 to human Galphao; hit rate 0.34% among 220,000; multiplexed bead flow cytometry; actives lie on both sides; P09471; response (percent of control binding), % at 10 µM; AID 1423; in the data active means response below about 60% or above about 140%; inactive means in between;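 further: Galphao activated as the GDP aluminium fluoride complex binding bead-coupled RGS8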
Avidin fluor: avidin bead compound fluorescence profile; fluorescence (KMESF) at 10 µM; Avidin beads, compound fluorescence 488/530 nm, flow cytometry; active compounds read high; hit rate 0.38% among 220,000; in the data active means fluorescence above about 47
RGS4-Gao HTS: modulates binding between human RGS4 and Galphao. multiplexed bead flow cytometry, RGS–Galpha-o binding. shares compounds with RGS16-Gao HTS. hit rate 99% among 1,600. RGS4–Galpha-o binding response, % at 10 µM;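 further: fluorescently labeled Galpha-o bound to GDP with aluminium fluoride binding biotinylated RGS beads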
Biotin-avidin: biotin-avidin bead binding disruption counter-screen | inhibition, % at 10 µM | 1,700 tested, under 10 active | shares compounds with RGS16-Gao HTS | streptavidin beads, fluorescein-biotin binding, flow cytometry;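 active means inhibition above 50%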;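 further: median green fluorescence of gated singlet beads compared with DMSO control wells; 0% = DMSO wells and 100% = complete loss of bead fluorescence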
RGS8-Gao confirm: RGS8-Galphao interaction regulation, single point confirmation. shares compounds with RGS16-Gao HTS. bead-based flow cytometry RGS8-Galphao binding, fluorescence; actives lie on both sides. binding response (% of control), % at 10 µM. hit rate 3% among 1,700; in the data active means binding response below about 72% or above about 130%; inactive means in between;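 further: Galphao activated as GDP AlF4 complex before binding bead RGS8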
RGS7-Gao confirm: RGS7-Galphao interaction regulation, single point confirmation | shares compounds with RGS16-Gao HTS | bead-based flow cytometry RGS7-Galphao binding; actives lie on both sides | response (percent of control binding), % at 10 µM | hit rate 7.8% among 1,700 | AID 1837; in the data active means response below about 75% or above about 130%; inactive means in between;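 further: fluorescent Galphao activated with GDP and aluminum fluoride binding bead-coupled RGS7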
RGS16-Gao conf: confirmation of regulators of human RGS16-Galphao interaction. shares compounds with RGS16-Gao HTS. bead-based flow cytometry, RGS16-Galphao binding; actives lie on both sides. response (% of control binding), % at 10 µM. hit rate 4% among 1,700. AID 1838; in the data active means response below about 74% or above about 130%; inactive means in between;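 further: Galphao activated as the GDP aluminium fluoride complex binding bead-coupled RGS16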
RGS4-Gao confirm: RGS4-Galphao interaction regulation, single point confirmation. shares compounds with RGS16-Gao HTS. RGS4-Galphao binding, multiplexed bead flow cytometry; actives lie on both sides. binding response (% of control), % at 10 µM. hit rate 4% among 1,700; in the data active means binding response below about 74% or above about 130%; inactive means in between
RGS19-Gao single: confirmation of regulators of human RGS19-Galphao interaction; shares compounds with RGS16-Gao HTS; bead-based flow cytometry RGS19-Galphao binding; actives lie on both sides; response (percent of control binding), % at 10 µM; hit rate 5% among 1,700; AID 1841; in the data active means response below about 50% or above about 160%; inactive means in between;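 further: 100% = no compound control and 0% = blank background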
An asterisk follows results filed as active; ? = inconclusive; . = not tested or not shown; [ ] = dose if it differs, or a comment. Unless noted, how the calls were made is not given here.

SMILES | RGS7-Gao | RGS16-Gao HTS | RGS4-Gao reg | GSH bead fluor | RGS8-Gao reg | Avidin fluor | Biotin-avidin | RGS8-Gao confirm | RGS7-Gao confirm | RGS16-Gao conf | RGS4-Gao confirm | RGS19-Gao single | others
N#CC(C#N)=Cc1ccc(N2CCCC2)cc1 | 667.6*[activator] | 149.7 | 184.0*[activator] | 20 | 70.7 | 118* | 0.8 | 102.5 | 103.2 | 102.6 | 103.6 | 86.2
Cc1cc(Cl)nc(N)n1 | 112.1 | 310.7 | 114.2 | 9 | 146.2*[activator] | 5 | -2.3 | 96.3 | 92.8 | 95.7 | 95.5 | 99.7 | RGS4-Gao HTS=114.2*
O=c1[nH]c(O)c(N=Nc2ccc(S(=O)(=O)N3CCOCC3)cc2)c(=O)[nH]1 | 97.3 | 96.9 | 97.9 | 8 | 97.2 | 8 | . | . | . | . | . | .
Cc1c2ccncc2c(C)c2c1[nH]c1ccccc12 | 128.4 | 77.9 | 153.9*[activator] | 18 | 92.1 | 15 | -0.2 | 94.4 | 76.0 | 89.3 | 84.1 | 72.0
COC(=O)C1=CCCN(C)C1 | 5.1* | 12.9* | 15.8* | 14 | 21.1* | 1 | -0.7 | 102.1 | 100.2 | 102.4 | 103.4 | 96.9
CCC(=O)N1CC(=O)Nc2ccc(Cl)cc2C1c1ccc(F)cc1 (stereo not given) | 101.0 | 105.4 | 104.9 | 33 | 101.1 | 14 | . | . | . | . | . | .
CN1C(=O)NC(=O)/C(=C/c2ccc([N+](=O)[O-])o2)C1=O | ? | 41.2 | 88.0 | . | 58.1* | 4 | . | . | . | . | . | . | RGS4-Gao HTS=88.0*
CC(C)C(=O)Nc1ccc(N2CCN(C)CC2)c(F)c1 | 103.8 | 98.4 | 98.3 | 20 | 101.5 | 11 | . | . | . | . | . | .
CCOP(=O)(OCC)C(O)c1ccc(OC)c(OC)c1 (stereo not given) | 90.6 | 66.6 | 92.7 | 30 | 93.1 | 8 | . | . | . | . | . | .
CC(=O)N1CC(=O)Nc2ccc(Cl)cc2C1c1ccc(F)cc1 (stereo not given) | 18.9* | 10.9* | 25.4* | 12 | 14.8* | 2 | 0.3 | 101.3 | 100.3 | 100.4 | 101.0 | 98.8
CCC1(CCc2ccncc2)C(=O)NC(=O)NC1=O | 100.1 | 101.1 | 100.3 | 42 | 103.5 | 40 | . | . | . | . | . | .
COC(=O)c1ccc(CN2CCN(Cc3ccccc3)CC2)cc1 | 100.8 | 101.4 | 103.7 | 11 | 99.3 | 27 | . | . | . | . | . | .
c1ccc2c(c1)[nH]c1cnccc12 | 104.6 | 109.2 | 101.2 | 20 | 105.4 | 10 | . | . | . | . | . | .
CC(=NCC1CCCO1)c1c(O)n(C)c(=O)n(C)c1=O (stereo not given) | 30.7* | -17.7* | -9.3* | 10 | 53.8* | 7 | -0.8 | 100.6 | 91.7 | 98.7 | 98.2 | 95.8
O=C(C(Cc1ccccc1)NS(=O)(=O)c1ccc(F)cc1)N1CCC2(CC1)OCCO2 (stereo not given) | 102.7 | 90.7 | 98.3 | 40 | 97.3 | 7 | . | . | . | . | . | .
O=C(Nc1cccc(Cl)c1)c1c(O)c2c(n(Cc3ccccc3)c1=O)CCCC2 | 105.1 | 104.1 | 102.0 | 23 | 101.4 | 12 | . | . | . | . | . | .
O=c1[nH]c(=S)[nH]c(O)c1N=Nc1ccc(S(=O)(=O)N2CCOCC2)cc1 | ? | -19.4* | -35.5* | . | 0.7* | -4 | -1.2 | 99.0 | 98.3 | 99.1 | 99.1 | 88.8
CCSC1=NN1c1cc(C)nc(N)n1 | ? | 96.7 | 102.4 | . | 101.9 | 9 | . | . | . | . | . | .
